Results taken from PubChem BioAssay (EPA / NIEHS).
Calls of active or inactive are those of the source. Rule for the calls: active = hit-call score of the fitted dose curve at least 0.9, where 1 is the maximum; inactive = score below 0.9.

Experiments:
[1] = target: CCAAT/enhancer-binding protein beta (Homo sapiens) (UniProt P17676); test: ATG_C_EBP_CIS: Attagene CIS-FACTORIAL HepG2 Assay for human CCAAT/Enhancer Binding Protein (C/EBP) beta (AID 2282927); conditions: HepG2 Attagene cis-factorial transcription factor reporter; actives raise or lower the signal
How it was run: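 HepG2, transient MRTU transfection, 24 h treatment. RT-PCR plus CE fluorescence; DMSO negative control, bidirectional fit.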

[2] = ATG_CMV_CIS: Attagene CIS-FACTORIAL HepG2 Assay for human CMV (Internal Marker) (AID 2282928); conditions: HepG2 CMV promoter reporter, transcription factor profiling; actives raise or lower the signal;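 note: endpoint acts as a background internal control marker rather than a target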
How it was run: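 After transient transfection of HepG2 with reporter transcription units driven by cis-regulatory promoters, cells receive test chemical for 24 h. Labeled reporter amplicons, digested with HpaI, are sized and quantified by capillary electrophoresis against DMSO.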

[3] = ATG_AP_1_CIS: Attagene CIS-FACTORIAL HepG2 Assay for human Activator Protein 1 (AP-1) (AID 2282931); conditions: HepG2 Attagene cis-factorial AP-1 reporter mRNA; actives raise or lower the signal
How it was run: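 Endogenous transcription-factor activity in human HepG2 liver cells is read through a cis-promoter reporter transcript, sampled 24 h after dosing. Detection uses RT-PCR with capillary electrophoresis; values come from bidirectional fitting relative to DMSO.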

[4] = ATG_AP_2_CIS: Attagene CIS-FACTORIAL HepG2 Assay for human Activator Protein 2 (AP-2) (AID 2282932); conditions: HepG2 AP-2 cis-reporter, Attagene transcription factor profiling; actives raise or lower the signal
How it was run: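 Multiplexed mRNA reporter assay in HepG2: cis-regulated units report endogenous factor activity after 24 h treatment. Fluorescence from capillary electrophoresis of RT-PCR products gives the signal, with DMSO as baseline.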

[5] = ATG_BRE_CIS: Attagene CIS-FACTORIAL HepG2 Assay for human Bone Morphogenetic Protein (BMP) Response Element (BRE) (AID 2282933); conditions: HepG2 BMP response element reporter, Attagene transcription factor profiling; actives raise or lower the signal
How it was run: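 Transient MRTU transfection of human HepG2 liver cells; 24 h compound treatment; total RNA isolated, reverse-transcribed, PCR-amplified, 6-FAM labelled, HpaI-cut, capillary electrophoresis. DMSO = negative control/baseline, bidirectional fit.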

[6] = ATG_E_Box_CIS: Attagene CIS-FACTORIAL HepG2 Assay for human Enhancer Box (E-box) (AID 2282936); conditions: HepG2 E-box cis-reporter transcription, actives raise or lower the signal
How it was run: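 First, HepG2 cells receive multiple cis-regulated reporter constructs by transient transfection. Next, chemicals are applied for 24 h. Finally, reporter mRNA is quantified via RT-PCR and capillary electrophoresis, with DMSO as baseline.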

[7] = ATG_M_61_CIS: Attagene CIS-FACTORIAL HepG2 Assay for M61 Transcription Factor (Internal Marker) (AID 2282937); conditions: HepG2 Attagene CIS-FACTORIAL M61 internal marker reporter; actives raise or lower the signal
How it was run: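 Cells were transfected with reporter units under cis-regulatory promoters, treated with chemicals for 24 h, then lysed for RNA. Reporter transcripts were quantified by RT-PCR and capillary electrophoresis, and activity was fitted bidirectionally against DMSO.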

[8] = ATG_EGR_CIS: Attagene CIS-FACTORIAL HepG2 Assay for human Early Growth Response 1 (EGR1) (AID 2282938); conditions: HepG2 Attagene CIS-FACTORIAL EGR reporter mRNA; actives raise or lower the signal
How it was run: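 Endogenous TF activity in HepG2 liver cells was gauged through cis-promoter reporter constructs transiently transfected. After 24 h dosing, reporter mRNA was quantified by RT-PCR and capillary electrophoresis, and curves fitted in both directions versus DMSO.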

[9] = ATG_Ets_CIS: Attagene CIS-FACTORIAL HepG2 Assay for human Erythroblast Transformation Specific (ETS) (AID 2282941); conditions: HepG2 ETS cis-reporter transcription, actives raise or lower the signal
How it was run: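 Human HepG2 hepatoma cells were transiently transfected with promoter-driven reporter constructs and treated for 24 hours. Reporter transcripts were quantified by RT-PCR with fluorescent primer extension; bidirectional curve fitting used DMSO as reference.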

[10] = target: Hepatocyte nuclear factor 3-beta (Homo sapiens) (UniProt Q9Y261); test: ATG_FoxA2_CIS: Attagene CIS-FACTORIAL HepG2 Assay for human Forkhead box A2 (FOXA2) (AID 2282942); conditions: HepG2 cis-reporter transcription factor activity, 24 h; actives raise or lower the signal
How it was run: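 Endogenous transcription factor activity was read in HepG2 cells carrying transiently transfected cis-promoter reporter units. After 24 h dosing, reporter mRNA was quantified by RT-PCR and capillary electrophoresis, and values fitted bidirectionally versus DMSO.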

[11] = ATG_FoxO_CIS: Attagene CIS-FACTORIAL HepG2 Assay for human Forkhead box O (FoxO) (AID 2282943); conditions: HepG2 Attagene cis-reporter, FoxO element, mRNA; actives raise or lower the signal
How it was run: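 Transfected HepG2 reporter cells exposed to test chemical for 24 h; reporter RNA measured by reverse transcription, PCR and fluorescent capillary electrophoresis; curves fitted for increases and decreases against DMSO.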

[12] = ATG_GATA_CIS: Attagene CIS-FACTORIAL HepG2 Assay for human GATA Binding Protein (AID 2282944); conditions: HepG2 GATA cis-element reporter, Attagene multiplex mRNA; actives raise or lower the signal
How it was run: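 Transient MRTU transfection, HepG2, 24 h compound exposure. Total RNA → oligo(dT) RT → PCR → 6-FAM primer extension → HpaI cut → CE. Bidirectional fit vs DMSO.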

[13] = ATG_ISRE_CIS: Attagene CIS-FACTORIAL HepG2 Assay for human Interferon Regulatory Factor 1 (IRF1) binding to an Interferon-Stimulated Response Element (ISRE) (AID 2282948); conditions: HepG2 ISRE cis-reporter (Attagene), mRNA transcription readout; actives raise or lower the signal
How it was run: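 Cell-based cis-reporter assay; HepG2; 24 h exposure; reporter mRNA by RT-PCR plus capillary electrophoresis fluorescence; activity in either direction scored relative to DMSO.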

[14] = ATG_M_32_CIS: Attagene CIS-FACTORIAL HepG2 Assay for M32 Transcription Factor (Internal Marker) (AID 2282949); conditions: HepG2 Attagene cis-factorial M32 reporter, mRNA; actives raise or lower the signal;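 note: background control marker of the multiplexed CIS panel rather than a real target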
How it was run: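 Internal background marker read-out: RT-PCR/capillary electrophoresis fluorescence of reporter transcripts from transiently transfected HepG2 cells after 24 h chemical exposure. Activity fitted bidirectionally relative to DMSO negative control.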

[15] = ATG_M_06_CIS: Attagene CIS-FACTORIAL HepG2 Assay for M06 Transcription Factor (Internal Marker) (AID 2282950); conditions: HepG2 Attagene CIS-FACTORIAL M06 internal marker reporter; actives raise or lower the signal
How it was run: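 Read-out is fluorescence of labelled reporter cDNA fragments resolved by capillary electrophoresis after RT-PCR. Cells: HepG2 carrying transfected cis-promoter reporter units, treated 24 h. Gain or loss of signal fitted relative to DMSO.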

[16] = target: Hepatocyte nuclear factor 6 (Homo sapiens) (UniProt Q9UBC0); test: ATG_HNF6_CIS: Attagene CIS-FACTORIAL HepG2 Assay for human Hepatocyte Nuclear Factor 6 (HNF6) (AID 2282952); conditions: HepG2 Attagene cis-factorial HNF6 reporter transcription; actives raise or lower the signal
How it was run: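 Multiplexed mRNA reporter assay in transfected HepG2; 24 h dosing; RT-PCR plus capillary electrophoresis fluorescence; DMSO-referenced bidirectional curve fitting.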

[17] = ATG_MRE_CIS: Attagene CIS-FACTORIAL HepG2 Assay for human Metal Responsive Element (MRE) (AID 2282954); conditions: HepG2 MRE cis-reporter transcription, Attagene multiplex; actives raise or lower the signal
How it was run: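 Fluorescent reporter fragments separated by capillary electrophoresis give mRNA induction for the MRE unit after 24 h treatment of transfected HepG2 cells. Endogenous transcription-factor activity is read; DMSO serves as negative control and baseline.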

[18] = ATG_Sox_CIS: Attagene CIS-FACTORIAL HepG2 Assay for human SRY-box transcription factor (SOX) (AID 2282960); conditions: HepG2 Attagene cis-factorial SOX reporter, mRNA; actives raise or lower the signal
How it was run: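 Transient MRTU transfection of HepG2; 24 h compound incubation; TriZol RNA, oligo(dT) RT, PCR, 6-FAM primer extension, HpaI cut, CE. Bidirectional fit, DMSO = baseline.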

[19] = target: Transcription factor Sp1 (Homo sapiens) (UniProt P08047); test: ATG_Sp1_CIS: Attagene CIS-FACTORIAL HepG2 Assay for human Specificity Protein 1 (Sp1) (AID 2282961); conditions: HepG2 Sp1 cis-reporter transcription, actives raise or lower the signal
How it was run: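 Endogenous Sp1 activity was gauged in human liver HepG2 cells bearing transfected reporter units under a cis-regulating promoter. After 24 h dosing, reporter mRNA was quantified by RT-PCR with capillary electrophoresis, and activity fitted bidirectionally versus DMSO.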

[20] = target: Signal transducer and activator of transcription 3 (Homo sapiens) (UniProt P40763); test: ATG_STAT3_CIS: Attagene CIS-FACTORIAL HepG2 Assay for human Signal Transducer and Activator of Transcription 3 (STAT3) (AID 2282963); conditions: HepG2, Attagene cis-factorial STAT3 reporter transcription; actives raise or lower the signal
How it was run: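 Values derive from bidirectional fits relative to DMSO of reporter mRNA levels, measured by RT-PCR with capillary electrophoresis, in HepG2 cells carrying transiently transfected cis-regulated reporter units and exposed 24 h.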

Measured: AC50

Sequence of Transcription factor Sp1 (Homo sapiens) (P08047 whole entry, looked up): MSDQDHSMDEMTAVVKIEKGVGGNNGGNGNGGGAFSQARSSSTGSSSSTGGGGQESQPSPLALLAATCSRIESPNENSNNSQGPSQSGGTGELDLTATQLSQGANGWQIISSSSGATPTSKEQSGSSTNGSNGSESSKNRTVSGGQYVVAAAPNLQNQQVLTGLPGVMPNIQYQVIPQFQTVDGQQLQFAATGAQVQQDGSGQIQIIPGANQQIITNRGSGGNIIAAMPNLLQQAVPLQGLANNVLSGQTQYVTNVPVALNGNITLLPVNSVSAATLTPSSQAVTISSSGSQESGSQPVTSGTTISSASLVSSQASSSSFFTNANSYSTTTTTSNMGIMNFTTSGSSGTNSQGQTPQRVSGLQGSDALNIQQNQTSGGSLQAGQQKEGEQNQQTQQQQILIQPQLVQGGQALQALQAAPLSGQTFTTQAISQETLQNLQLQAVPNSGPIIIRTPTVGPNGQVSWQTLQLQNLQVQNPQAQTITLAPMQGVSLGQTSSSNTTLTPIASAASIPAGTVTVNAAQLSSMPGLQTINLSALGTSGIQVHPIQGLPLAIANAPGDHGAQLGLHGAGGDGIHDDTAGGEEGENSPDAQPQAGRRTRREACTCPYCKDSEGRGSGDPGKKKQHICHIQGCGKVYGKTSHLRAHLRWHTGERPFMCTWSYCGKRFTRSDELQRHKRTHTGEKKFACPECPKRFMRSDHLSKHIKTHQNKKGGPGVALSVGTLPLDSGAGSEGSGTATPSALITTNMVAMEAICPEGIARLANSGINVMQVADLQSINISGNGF
Sequence of Hepatocyte nuclear factor 6 (Homo sapiens) (Q9UBC0 whole entry, looked up): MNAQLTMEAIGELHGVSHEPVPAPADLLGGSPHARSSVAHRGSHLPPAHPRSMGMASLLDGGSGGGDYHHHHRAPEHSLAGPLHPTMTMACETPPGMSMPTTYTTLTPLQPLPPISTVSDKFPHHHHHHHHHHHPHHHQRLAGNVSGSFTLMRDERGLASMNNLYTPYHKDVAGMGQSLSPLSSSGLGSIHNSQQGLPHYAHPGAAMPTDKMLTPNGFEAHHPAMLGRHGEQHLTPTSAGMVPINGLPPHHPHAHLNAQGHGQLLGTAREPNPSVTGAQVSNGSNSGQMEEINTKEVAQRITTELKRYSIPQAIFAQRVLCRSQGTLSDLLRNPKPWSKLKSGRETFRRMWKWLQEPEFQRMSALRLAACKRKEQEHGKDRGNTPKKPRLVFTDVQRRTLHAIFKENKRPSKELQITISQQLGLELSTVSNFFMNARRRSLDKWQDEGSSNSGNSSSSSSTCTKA
Sequence of Signal transducer and activator of transcription 3 (Homo sapiens) (P40763 whole entry, looked up): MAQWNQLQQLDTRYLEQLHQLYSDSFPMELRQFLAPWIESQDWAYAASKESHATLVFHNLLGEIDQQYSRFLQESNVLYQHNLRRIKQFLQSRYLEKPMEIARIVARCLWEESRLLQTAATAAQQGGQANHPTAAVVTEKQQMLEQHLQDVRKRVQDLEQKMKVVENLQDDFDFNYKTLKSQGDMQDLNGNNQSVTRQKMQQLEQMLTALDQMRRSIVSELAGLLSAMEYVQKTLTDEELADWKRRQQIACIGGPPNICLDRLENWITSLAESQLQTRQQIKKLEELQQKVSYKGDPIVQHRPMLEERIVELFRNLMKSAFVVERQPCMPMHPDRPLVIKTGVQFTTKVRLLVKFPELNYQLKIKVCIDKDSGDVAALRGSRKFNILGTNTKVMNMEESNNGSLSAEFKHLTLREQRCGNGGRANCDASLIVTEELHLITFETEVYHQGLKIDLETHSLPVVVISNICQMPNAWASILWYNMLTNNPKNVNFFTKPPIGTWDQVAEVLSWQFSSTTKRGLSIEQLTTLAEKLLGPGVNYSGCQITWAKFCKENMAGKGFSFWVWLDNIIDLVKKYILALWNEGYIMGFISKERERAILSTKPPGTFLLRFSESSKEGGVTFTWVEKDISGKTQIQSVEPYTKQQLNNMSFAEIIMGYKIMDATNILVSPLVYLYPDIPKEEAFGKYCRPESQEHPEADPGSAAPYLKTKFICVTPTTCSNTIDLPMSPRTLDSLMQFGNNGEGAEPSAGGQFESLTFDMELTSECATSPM
Sequence of CCAAT/enhancer-binding protein beta (Homo sapiens) (P17676 whole entry, looked up): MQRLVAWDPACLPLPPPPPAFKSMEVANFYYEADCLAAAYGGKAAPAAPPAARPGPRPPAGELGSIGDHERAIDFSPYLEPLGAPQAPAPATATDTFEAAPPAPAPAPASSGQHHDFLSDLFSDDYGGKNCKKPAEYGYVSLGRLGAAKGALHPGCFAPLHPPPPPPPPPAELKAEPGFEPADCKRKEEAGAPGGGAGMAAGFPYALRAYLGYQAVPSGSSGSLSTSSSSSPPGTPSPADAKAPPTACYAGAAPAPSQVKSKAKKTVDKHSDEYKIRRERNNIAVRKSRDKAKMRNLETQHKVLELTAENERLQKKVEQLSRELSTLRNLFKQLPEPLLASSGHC
Sequence of Hepatocyte nuclear factor 3-beta (Homo sapiens) (Q9Y261 whole entry, looked up): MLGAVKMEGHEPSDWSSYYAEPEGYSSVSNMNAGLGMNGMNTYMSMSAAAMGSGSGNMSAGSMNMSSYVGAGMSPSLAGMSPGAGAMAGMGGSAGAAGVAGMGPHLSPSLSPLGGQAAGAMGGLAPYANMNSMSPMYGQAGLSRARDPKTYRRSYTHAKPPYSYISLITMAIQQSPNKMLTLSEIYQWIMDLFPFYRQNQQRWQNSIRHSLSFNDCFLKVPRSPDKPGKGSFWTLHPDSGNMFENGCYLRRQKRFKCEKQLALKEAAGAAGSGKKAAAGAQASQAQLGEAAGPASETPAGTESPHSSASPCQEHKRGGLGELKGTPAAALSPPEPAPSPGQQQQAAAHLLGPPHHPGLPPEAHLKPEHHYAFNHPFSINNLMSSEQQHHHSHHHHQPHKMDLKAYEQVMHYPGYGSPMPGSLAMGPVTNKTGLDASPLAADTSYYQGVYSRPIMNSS

CCNCC
inactive: all assays above

CCCCCCC1CCOC1=O (stereo not given)
inactive: all assays above

COc1ccc(CO)cc1
inactive: all assays above

CC1(C)[C@H](C(=O)O[C@H](C#N)c2cccc(Oc3ccccc3)c2)[C@@H]1C=C(Br)Br
inactive: all assays above

O=c1c2ccccc2c(=O)c2c1cc(Cl)c1[nH]c3c([nH]c12)c(Cl)cc1c(=O)c2ccccc2c(=O)c13
active: [5] 26.1 µM
inactive: all other assays above

Oc1ccc(C2(c3ccc(O)cc3)c3ccccc3-c3ccccc32)cc1
active: [1] 17.1 µM | [2] 17.7 µM | [6] 17 µM | [8] 14 µM | [11] 9.31 µM | [12] 14.6 µM | [13] 14.8 µM | [16] 16.8 µM | [17] 13.1 µM
inactive: all other assays above

C#CC1(O)CCCCC1
inactive: all assays above

O=[N+]([O-])O.O=[N+]([O-])O.[Cd]
active: [1] 1.83 µM | [2] 0.873 µM | [3] 5.97 µM | [8] 1 µM | [12] 11.1 µM | [13] 1.03 µM | [17] 0.351 µM | [18] 1.31 µM | [19] 1.38 µM | [20] 11.1 µM
inactive: all other assays above

Oc1cc(Cl)ccc1Cl
inactive: all assays above

CCc1cc(C)cc(CC)c1-c1c(OC(=O)C(C)(C)C)n2n(c1=O)CCOCC2
inactive: all assays above

C=Cc1cccc(CCl)c1
active: [9] 100 µM | [13] 100 µM | [19] 25.5 µM
inactive: all other assays above

CN1C(=O)CCS(=O)(=O)C1c1ccc(Cl)cc1 (stereo not given)
inactive: all assays above

O=C(CCN1CC1)OCC(CO)(COC(=O)CCN1CC1)COC(=O)CCN1CC1
inactive: all assays above

Cc1ccccc1CCl
inactive: all assays above
